This note sets out measurements from PubChem BioAssay (NCI).

The panel holds about 83,000 compounds, 20% with a hit somewhere; the sample as a whole holds those more often.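 Activity criterion: percent growth below 10, measured after cells in 96-well plates were exposed to a single compound concentration for 48 hours.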 Unmarked numbers belong to inactive results. Activity calls are given as the source filed them.

Some test systems named below: HCT-15 colon; HT29 colon; SNB-75 CNS; SNB-19 CNS; U251 CNS; PC-3 prostate; SK-MEL-5 melanoma; UACC-62 melanoma; LOX IMVI melanoma; SK-MEL-28 melanoma; SK-MEL-2 melanoma; EKVX NSCLC; SN12C renal; UO-31 renal; TK-10 renal; ACHN renal; CAKI-1 renal; A498 renal; CCRF-CEM leukemia; MOLT-4 leukemia.
What all share (assay): NCI-60 one-dose screen, 48 h (100 = growth as untreated, 0 = no growth, -100 = all killed)
What all share (details): 10 µM unless noted

On to `Oc1c(Cl)cc(Cl)c2ccc(Cn3cc(-c4cc(F)cc(F)c4)nn3)nc12`, for which the growth in the experiment with HCT-15 colon is 41.9%; in the experiment on HT29 colon, 68.5%; with SNB-75 CNS, 58.6%; in the experiment on SNB-19 CNS it was 94.1%; with U251 CNS, 96.2%; in the experiment with PC-3 prostate it was 84.8%. Moreover, the growth with SK-MEL-5 melanoma was 98.5%; in the experiment with UACC-62 melanoma, 74.1%; in the experiment with LOX IMVI melanoma, 20.8%; with SK-MEL-28 melanoma, 61.4%; in the experiment on SK-MEL-2 melanoma, 96.3%; with EKVX NSCLC it was 84.7%. The growth was 78.7% with SN12C renal; 68.3% in the experiment on UO-31 renal; 102% in the experiment with TK-10 renal; 36.5% with ACHN renal; 18.1% with CAKI-1 renal; 99.4% with A498 renal. Moreover, the growth in the experiment on CCRF-CEM leukemia was 4.58% (active); with MOLT-4 leukemia, 17.4%.
On to `O=C1Nc2ccc(I)cc2C1=O`, for which the growth was 101% with HCT-15 colon; 93.8% in the experiment with HT29 colon; 79.8% in the experiment with SNB-75 CNS; 98.3% in the experiment on SNB-19 CNS; 93.8% in the experiment with U251 CNS; 86.7% in the experiment on PC-3 prostate. The growth was 101% in the experiment on SK-MEL-5 melanoma; 92.3% in the experiment with UACC-62 melanoma; 75.8% in the experiment with LOX IMVI melanoma; 104% in the experiment with SK-MEL-28 melanoma; 85.4% in the experiment on SK-MEL-2 melanoma; 102% in the experiment with EKVX NSCLC. Moreover, the growth with SN12C renal is 98%; in the experiment on UO-31 renal it was 77.9%; in the experiment on TK-10 renal, 140%; with ACHN renal, 103%; with CAKI-1 renal it was 64.5%; in the experiment with A498 renal, 122%. Further, the growth in the experiment on CCRF-CEM leukemia was 119%; in the experiment with MOLT-4 leukemia, 102%.
Consider `Cc1nnc(NC(=O)c2nc(S(=O)(=O)Cc3ccc(F)cc3)ncc2Cl)s1`, for which the growth in the experiment on HCT-15 colon is 11.1%; with HT29 colon, 23.8%; with SNB-75 CNS, 79.3%; with SNB-19 CNS, 92.8%; in the experiment on U251 CNS it was 62.2%; with PC-3 prostate, 71.4%. Further, the growth with SK-MEL-5 melanoma is 98.9%; in the experiment on UACC-62 melanoma it was 19.8%; with LOX IMVI melanoma, 13.6%; with SK-MEL-28 melanoma, 50.5%; in the experiment on SK-MEL-2 melanoma it was 89.5%; in the experiment with EKVX NSCLC it was 90.5%. For the same compound, the growth was 64.7% in the experiment on SN12C renal; 73.6% in the experiment with UO-31 renal; 79% in the experiment with TK-10 renal; 96.5% with ACHN renal; -86.3% (active) in the experiment with CAKI-1 renal; 115% in the experiment with A498 renal. The growth in the experiment with CCRF-CEM leukemia is -43.3% (active); with MOLT-4 leukemia, 11.3%.
`O=C1c2c(c3c4ccccc4[nH]c3c3ccc4ccccc4c23)C(=O)N1CCN1CCCCC1`: the growth with HCT-15 colon was 25%; in the experiment on HT29 colon, 11.8%; in the experiment on SNB-75 CNS it was 52.6%; in the experiment with SNB-19 CNS it was 42.4%; with U251 CNS it was 10.8%; with PC-3 prostate, 53.3%. Also, the growth is 55.4% with SK-MEL-5 melanoma; 42.8% in the experiment with UACC-62 melanoma; 30.2% in the experiment with LOX IMVI melanoma; 98.1% in the experiment on SK-MEL-28 melanoma; 90.5% with SK-MEL-2 melanoma; 75.5% with EKVX NSCLC. The growth in the experiment with SN12C renal was 22.6%; with UO-31 renal, 39.7%; in the experiment with TK-10 renal, 87.4%; in the experiment on ACHN renal, 12.7%; in the experiment on CAKI-1 renal, 24.7%; in the experiment with A498 renal, 45.7%. Besides, the growth in the experiment with CCRF-CEM leukemia is 3.2% (active); in the experiment with MOLT-4 leukemia, 7.16% (active).
Regarding `Nc1ncnc2c1N=C(c1ccc3c(c1)OCO3)CC(c1ccc([N+](=O)[O-])cc1)N2` (stereo not given), the growth was 77% in the experiment on HCT-15 colon; 86.6% in the experiment on HT29 colon; 59.5% in the experiment on SNB-75 CNS; 86.6% with SNB-19 CNS; 86.8% in the experiment with U251 CNS; 47% with PC-3 prostate. In addition, the growth in the experiment on SK-MEL-5 melanoma is 70.3%; in the experiment with UACC-62 melanoma it was 64.8%; in the experiment with LOX IMVI melanoma, 75.5%; in the experiment on SK-MEL-28 melanoma, 110%; with SK-MEL-2 melanoma it was 60.8%; in the experiment on EKVX NSCLC it was 87.4%. Also, the growth in the experiment with SN12C renal was 84%; in the experiment with UO-31 renal, 64.1%; in the experiment with TK-10 renal, 112%; in the experiment on ACHN renal, 82.4%; in the experiment on CAKI-1 renal it was 99.2%; in the experiment with A498 renal, 67.3%. Moreover, the growth with CCRF-CEM leukemia is 39.3%; in the experiment with MOLT-4 leukemia it was 99.3%.
As for `O=C(Nc1nn(-c2ccc(Cl)cc2Cl)nc1-c1ccccc1)c1ccccc1`, the growth in the experiment with HCT-15 colon is 97.1%; in the experiment with HT29 colon, 94.1%; in the experiment on SNB-75 CNS it was 85.7%; with SNB-19 CNS, 105%; in the experiment on U251 CNS, 93.6%; with PC-3 prostate it was 84.3%. For the same compound, the growth is 110% in the experiment on SK-MEL-5 melanoma; 84.9% in the experiment with UACC-62 melanoma; 82.5% with LOX IMVI melanoma; 104% in the experiment on SK-MEL-28 melanoma; 106% in the experiment with SK-MEL-2 melanoma; 113% in the experiment with EKVX NSCLC. For the same compound, the growth with SN12C renal was 98.9%; in the experiment with UO-31 renal it was 67.6%; in the experiment with TK-10 renal it was 117%; in the experiment with ACHN renal, 94.8%; with CAKI-1 renal it was 85.1%; in the experiment on A498 renal, 116%. For the same compound, the growth in the experiment on CCRF-CEM leukemia is 95.9%; with MOLT-4 leukemia it was 83.5%.
In the case of `CCC(C)N(c1ccc(Cl)cc1)c1nc(-c2ccc(Br)cc2)cs1` (stereo not given), the growth is 97.7% in the experiment on HCT-15 colon; 106% in the experiment with HT29 colon; 102% in the experiment on SNB-75 CNS; 105% in the experiment with SNB-19 CNS; 98% in the experiment with U251 CNS; 99.9% in the experiment on PC-3 prostate. The growth in the experiment on SK-MEL-5 melanoma was 104%; in the experiment with UACC-62 melanoma, 87.2%; in the experiment on LOX IMVI melanoma it was 93.3%; in the experiment on SK-MEL-28 melanoma it was 111%; in the experiment on SK-MEL-2 melanoma it was 105%; with EKVX NSCLC, 80.2%. The growth in the experiment with SN12C renal is 99.2%; in the experiment with UO-31 renal it was 81.3%; with TK-10 renal it was 131%; in the experiment with ACHN renal it was 96.4%; in the experiment on CAKI-1 renal, 70.9%; with A498 renal, 94.7%. Also, the growth is 81.7% in the experiment with CCRF-CEM leukemia and 82.7% with MOLT-4 leukemia.
